Measurements published in PubChem BioAssay (Tox21).
Activity calls are given as the source filed them. Entries that show only a call come without a potency. Calls follow the shape of the full dose curve.

Biological target: Acetylcholinesterase (Homo sapiens) (UniProt P22303)
Test: Acetylcholinesterase (AChE) small molecule antagonists: enzyme-based qHTS assay with human liver microsomes (AID 1347399); also: nearly all actives have a fitted effect of over 60% in size
Conditions: Potency: qHTS inhibition; outcome: qHTS inhibition; series mostly up to 115 µM
Excerpt: National Center for Advancing Translational Sciences [NCATS]
Division of Preclinical Innovation [DPI]
U.S. Environmental Protection Agency [EPA]
National Institutes of Environmental Health Sciences [NIEHS]
National Toxicology Program [NTP]
U.S. Food and Drug Administration [FDA]
Acetylcholinesterase (AChE) is the primary cholinesterase in the body that hydrolyzes a key neurotransmitter, acetylcholine. Inhibition of AChE activity can lead to neurotoxicity. The known inhibitors include organophosphorous pesticides (OP), chemical warfare agents, drugs, and various phytochemicals. Some compounds like OP compounds may need metabolic activation to be active AChE inhibitors. The cytochrome P450 (CYP) superfamily in the human microsomes is responsible for the metabolism of various endogenous and exogenous compounds.
An enzyme-based assay with the recombinant human AChE, human liver microsomes and Amplite Colormetric acetylcholinesterase assay kit (AAT Bioquest, Sunnyvale, CA) was used to evaluate compounds in the Tox21 10K library that need metabolic activation for AChE inhibition. The assay uses 5, 5-dithiobis-(2-nitrobenzoic acid) (DTNB) to quantify the thiocholine produced from the hydrolysis of acetylthiocholine by AChE.
Tox21 Assay Protocol Summary:
For the enzyme-based AChE assay with microsomes addition, a mixture of human AChE (50 mU/mL) and human liver microsomes (0.25 mg/mL, final concentration) in 3 uL/well was dispensed into black, clear-bottom 1536-well plates using a Multidrop Combi dispenser (Thermo Scientific, MA). Then, 23 nL of compound or DMSO (vehicle control) was transferred into the assay plates by a Pintool Station (Wako Automation, CA). Following compound addition, 1 uL of NADPH (0.25 mg/mL, final concentration) was transferred to the assay plate by a Flying Reagent Dispenser (Beckman Coulter, CA). The plates were incubated for 30 min at 37 C and 5% CO2, followed by the addition of 4 uL of colorimetric detection cocktail solution (DTNB, acetylthiocholine) into each well using a Flying Reagent Dispenser (Beckman Coulter, CA) and then 10 min incubation at room temperature.

Chain of Acetylcholinesterase (Homo sapiens) (P22303 whole entry, looked up): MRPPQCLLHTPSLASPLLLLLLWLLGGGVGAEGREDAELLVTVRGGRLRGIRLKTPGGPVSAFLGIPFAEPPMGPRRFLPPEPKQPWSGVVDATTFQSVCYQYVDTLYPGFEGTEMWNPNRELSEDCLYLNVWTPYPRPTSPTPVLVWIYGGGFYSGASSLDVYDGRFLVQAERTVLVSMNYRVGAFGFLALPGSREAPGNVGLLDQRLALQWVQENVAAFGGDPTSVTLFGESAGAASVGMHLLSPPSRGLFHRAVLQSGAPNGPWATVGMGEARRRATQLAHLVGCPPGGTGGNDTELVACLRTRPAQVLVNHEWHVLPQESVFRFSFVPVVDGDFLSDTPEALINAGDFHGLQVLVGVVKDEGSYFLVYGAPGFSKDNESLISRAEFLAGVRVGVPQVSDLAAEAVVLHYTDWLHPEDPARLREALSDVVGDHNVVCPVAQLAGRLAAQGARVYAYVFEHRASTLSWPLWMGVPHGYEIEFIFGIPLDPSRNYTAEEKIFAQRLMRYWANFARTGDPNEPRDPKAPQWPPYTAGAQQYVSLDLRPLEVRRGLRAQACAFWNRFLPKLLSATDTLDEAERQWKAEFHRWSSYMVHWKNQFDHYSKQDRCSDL

Row | Compound | outcome | Potency | activity change, negative = inhibition
1 | Cc1cc(CCN2CCN(c3nsc4ccccc34)CC2)cc2c1NC(=O)CC2(C)C | inactive |  | 
2 | Cc1cc(C)c(N)cc1C |  | inactive | 
3 | Cn1cc(C(=O)[C@@H]2CCc3nc[nH]c3C2)c2ccccc21 |  | inactive | 
4 | CC(C)(C)C1CCC(=O)CC1 |  | inactive | 
5 | c1ccc2sc(SN(C3CCCCC3)C3CCCCC3)nc2c1 |  | inactive | 
6 | CCCCN1CCCC1C(=O)Nc1c(C)cc(C)cc1C (stereo not given) |  | inactive | 
7 | CCCOC(=O)c1ccc(N)cc1 |  | inactive | 
8 | Nc1ccc(NC(=O)c2ccc(N)cc2)cc1 |  | inactive | 
9 | CCCCCCCCCCCCSCCOCCO |  | inactive | 
10 | OCCN1CCOCC1 |  | inactive | 
11 | N#CCN(CC#N)CCN(CC#N)CC#N |  | inactive | 
12 | O=C(CCCCCCC(=O)Nc1ccccc1)NO |  | inactive | 
13 | CCCCCCCCCCOCC(O)CN (stereo not given) |  | inactive | 
14 | CCOc1ccc2nc3cc(N)ccc3c(N)c2c1 |  | inactive | 
15 | N=C(N)S(=O)O |  | inactive | 
16 | c1ccc2occc2c1 |  | inactive | 
17 | O=C(O)c1c(O)c(-c2ccccc2)nc2ccccc12 |  | inactive | 
18 | CC/C=C/CCCCCCCCCCOC(C)=O |  | inactive | 
19 | CNC(=O)c1c(I)c(NC(C)=O)c(I)c(C(=O)O)c1I |  | inactive | 
20 | OCCC(F)(F)C(F)(F)C(F)(F)C(F)(F)C(F)(F)C(F)(F)C(F)(F)C(F)(F)F |  | inactive | 

Row | Compound | outcome | Potency | activity change, negative = inhibition
21 | C/C(=N/NC(=O)c1ccncc1)C(=O)O |  | inactive | 
22 | CC(C)(C)NCC(O)COc1cccc2c1C[C@H](O)[C@H](O)C2 (stereo not given in full) |  | inactive | 
23 | COc1ccc2c(c1OC)C(=O)O[C@@H]2[C@H]1c2c(cc3c(c2OC)OCO3)CCN1C |  | inactive | 
24 | OCCCO |  | inactive | 
25 | C1=COCCC1 |  | inactive | 
26 | CCOC(=O)c1ccc(N(C)C)cc1 |  | inactive | 
27 | Nc1nc(CC(=O)O)cs1 |  | inactive | 
28 | NC(=O)c1ncn([C@@H]2O[C@H](CO)[C@@H](O)[C@H]2O)c1N |  | inactive | 
29 | CCOc1ccccc1O[C@H](c1ccccc1)[C@H]1CNCCO1 | inactive |  | 
30 | CCCN(CCC)c1c([N+](=O)[O-])cc(C(F)(F)F)c(N)c1[N+](=O)[O-] |  | inactive | 
31 | CCCCCCCCCCCCN(CCCCCCCCCCCC)CCCCCCCCCCCC |  | inactive | 
32 | C/C=C/C(=O)CC |  |  | -3.23% [at 23.6 µM] (inactive)
33 | O=C(O)C1CCC1 |  | inactive | 
34 | COc1cc(N)c(Cl)cc1C(=O)NC1CCN(Cc2ccccc2)CC1 |  | inactive | 
35 | C[C@]12CC[C@H]3C(=CCc4cc(O)ccc43)[C@@H]1CCC2=O |  | inactive | 
36 | CCn1c(=O)c2c(nc(/C=C/c3ccc(OC)c(OC)c3)n2C)n(CC)c1=O |  | inactive | 
37 | CCc1ccc(O)c(OC)c1 |  | inactive | 
38 | CCCCCCCCCC(=O)N(C)C |  | inactive | 
39 | CC(CC1c2ccccc2CCc2ccccc21)CN(C)C (stereo not given) |  | inactive | 
40 | COc1ccc(C(=O)c2ccc(OC)cc2O)c(O)c1 |  | inactive | 
